# Results published in PubChem BioAssay (NCI).
# The panel holds about 83,000 compounds, 20% with a hit somewhere; the sample as a whole holds those more often.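 Plates (96-well) were seeded with cells, treated with compound at one concentration, and incubated for 48 hours before percent growth was determined.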 Values without a mark were called inactive. Active and inactive are the calls of the source. Rule for the calls: active = growth percent below 10; inactive = the rest.
# Tests used:
# Experiment in all cases: NCI-60 one-dose screen, 48 h (100 = growth as untreated, 0 = no growth, -100 = all killed)
# Details in all cases: 10 µM unless noted
# SR leukemia = test system: SR leukemia
# RPMI-8226 leukemia = test system: RPMI-8226 leukemia
# OVCAR-8 ovarian = test system: OVCAR-8 ovarian
# OVCAR-5 ovarian = test system: OVCAR-5 ovarian
# OVCAR-4 ovarian = test system: OVCAR-4 ovarian
# SK-OV-3 ovarian = test system: SK-OV-3 ovarian
# IGROV1 ovarian = test system: IGROV1 ovarian
# OVCAR-3 ovarian = test system: OVCAR-3 ovarian
# HS 578T breast = test system: HS 578T breast
# NCI/ADR-RES ovarian = test system: NCI/ADR-RES ovarian
# T-47D breast = test system: T-47D breast
# BT-549 breast = test system: BT-549 breast
# MDA-MB-435 melanoma = test system: MDA-MB-435 melanoma
# SW-620 colon = test system: SW-620 colon
# MCF7 breast = test system: MCF7 breast
# HCT-116 colon = test system: HCT-116 colon
# HCC-2998 colon = test system: HCC-2998 colon
# KM12 colon = test system: KM12 colon
SMILES,growth (SR leukemia),growth (RPMI-8226 leukemia),growth (OVCAR-8 ovarian),growth (OVCAR-5 ovarian),growth (OVCAR-4 ovarian),growth (SK-OV-3 ovarian),growth (IGROV1 ovarian),growth (OVCAR-3 ovarian),growth (HS 578T breast),growth (NCI/ADR-RES ovarian),growth (T-47D breast),growth (BT-549 breast),growth (MDA-MB-435 melanoma),growth (SW-620 colon),growth (MCF7 breast),growth (HCT-116 colon),growth (HCC-2998 colon),growth (KM12 colon)
O=C(CN1CCN(c2cc3c(cc2F)c(=O)c(C(=O)O)cn3C2CC2)CC1)Nc1cc(=O)[nH]c(=O)[nH]1,102%,108%,101%,96.4%,113%,110%,96.4%,113%,95.6%,102%,103%,83.3%,102%,95.4%,101%,91.2%,98.1%,108%
CCCCCCCCCC(=O)Oc1ccc(/C(=C(/C)c2ccccc2)c2ccc(OCCN3CCCC3)cc2)cc1,-25.7% (active),-21.8% (active),54.5%,54.4%,32.6%,33.9%,44.6%,42.9%,11.9%,28%,3.1% (active),24.5%,-59% (active),-21.9% (active),-14.1% (active),15.8%,-11.2% (active),15.2%
CCOC(=O)c1c2c(n3ccc(NC(=O)CCN4CCCCC4)cc13)C(=O)c1ncccc1C2=O,-46.6% (active),-6.64% (active),-27% (active),-58.9% (active),-13.5% (active),26.2%,35.1%,-10.9% (active),40.2%,36.8%,44.6%,58.5%,-61.8% (active),-20.2% (active),-61.1% (active),-61.1% (active),-66% (active),-75.6% (active)
CC[C@@H](C)OC(=O)c1nn(C(C)=O)c2ccccc12,110%,107%,92.7%,101%,103%,114%,110%,112%,106%,94.2%,103%,105%,103%,107%,83.6%,104%,96.4%,103%
Cn1c2ccccc2c2c3c(c4c5ccccc5n(CCCCCC#N)c4c21)C(=O)N(O)C3=O,1.39% (active),0.134% (active),27.5%,12.8%,28.4%,37.1%,27.6%,6.92% (active),13%,12.2%,17.4%,18.5%,20.9%,14%,7.79% (active),-19.4% (active),25.3%,16.6%
CCCCN(CCCC)Cc1c(C)[nH]c2cc(OC)ccc2c1=O,92.8%,99.7%,91.9%,119%,106%,92.2%,113%,96.6%,103%,104%,95.7%,108%,104%,101%,94.8%,95.2%,94.6%,104%
CC(=O)Oc1cc2cnc3c4cc(OC(C)=O)c(OC(C)=O)cc4ccc3c2cc1OC(C)=O,-8.28% (active),12.8%,-22.1% (active),54.6%,-4.13% (active),26.9%,-12.8% (active),-3.27% (active),28.1%,13.3%,14.7%,26.8%,23.3%,24.8%,6.96% (active),5.17% (active),45.7%,22.8%
COc1ccc(/C(=C/c2ccc3ccccc3c2)c2nn[nH]n2)cc1OC,15%,16.6%,40.5%,60%,62.7%,39%,48.7%,-17.3% (active),36.5%,-15.4% (active),36.1%,40.3%,-41% (active),29.2%,52.3%,17.7%,55.4%,24.5%
CCCCCC(=O)N(CCCC)CCCC,95.5%,93.8%,102%,103%,84.6%,93.7%,113%,120%,109%,111%,109%,102%,89.4%,117%,123%,108%,111%,109%
CC(=O)C1=C(O)C=C2Oc3c(C(=O)/C=C/c4cc(Cl)cc(Cl)c4)c(O)c(C)c(O)c3[C@]2(C)C1=O,-20.5% (active),-22.1% (active),-24.3% (active),0.163% (active),8.73% (active),-24.4% (active),-13.8% (active),-28.6% (active),-16.6% (active),-40.9% (active),-24.4% (active),-19.9% (active),-42.2% (active),0.897% (active),-10.6% (active),-15.9% (active),-46.9% (active),-6.77% (active)
Nc1cccc(-c2nc3sccn3c2-c2ccnc(NCCCNS(=O)(=O)c3ccc(C(F)(F)F)cc3)n2)c1,15.5%,-29.7% (active),7.14% (active),40.9%,-1% (active),23.8%,4.78% (active),6.08% (active),12.3%,0.058% (active),-16.9% (active),0.811% (active),-14.8% (active),12.7%,2.11% (active),3.07% (active),18.1%,1.52% (active)
CN(C)c1ccc(/C=C(\C#N)c2nc3ccccc3s2)cc1,87.5%,111%,99.5%,109%,90.9%,111%,103%,119%,104%,107%,89.4%,72.9%,89.1%,112%,89%,96.8%,106%,108%
N#Cc1c2c(nc3n[nH]c(N)c13)CCCC2,93.6%,100%,111%,93.8%,101%,116%,109%,100%,117%,105%,98%,130%,106%,96%,110%,101%,92.6%,111%
Cn1c2c(Cl)c(Cl)ccc2c2ccn3c(=O)c4ccccc4nc3c21,75.9%,98.8%,95.5%,96.8%,92.1%,88.9%,54.4%,113%,103%,99.4%,85%,86.4%,98.3%,99.1%,96.2%,90%,100%,103%
C=C1CC2(OC1=O)C(=O)N(CCCCCCCN1C(=O)C3(CC(=C)C(=O)O3)c3ccccc31)c1ccccc12 (stereo unspecified),3.28% (active),-28.1% (active),9.09% (active),45.1%,10.2%,112%,10.5%,3.44% (active),62.3%,32.6%,22.5%,35.2%,6.35% (active),-49.8% (active),-4.01% (active),-21.8% (active),82.5%,73.6%
Cc1ccc2c(NCCCN(C)C)c3c(C)nn(C)c3nc2c1,5.55% (active),27.8%,-5.26% (active),39.3%,28.7%,39.2%,29.2%,49.3%,74.1%,45.3%,44.8%,54.3%,37.1%,23.5%,5.14% (active),20.2%,59.3%,32.8%
COc1cc(NCCCCCN=C(N)NC(N)=NC(C)C)c2ncccc2c1,46.3%,37.6%,23.8%,71.5%,-16.7% (active),83.3%,-13.1% (active),-39.8% (active),64%,99.5%,24.6%,-0.951% (active),69.2%,25.2%,-91.6% (active),-4.52% (active),11%,3.06% (active)
